One experiment concerns HEK293. The experiment can be described thus: Cytotoxic Profiling of Annotated Libraries Using Quantitative High-Throughput Screening (AID 1296008). As to max response: % is scaled to controls: 0 for no effect and ±100 for the full control effect. The note with it: Five cell lines viability, CellTiter-Glo ATP luminescence, 48-72 h; max response: stronger effect = lower value. The method in brief: (§1)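 Cytotoxicity was measured as CellTiter-Glo ATP luminescence, read after 10 min at room temperature. Compound treatment of the cells lasted 48 or 72 hr at 37 degrees Celsius in a qHTS format.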
For orientation: ATP-based viability assays read luminescence as a measure of living cells.

The test system of experiment [1] is HaCat. The experiment is described as above. The note with it: Five cell lines viability, CellTiter-Glo ATP luminescence, 48-72 h; max response: stronger effect = lower value. The method in brief: as §1
The test system of a further experiment is KB-3-1. Described as above. The note with it: Five cell lines viability, CellTiter-Glo ATP luminescence, 48-72 h; max response: stronger effect = lower value. The essentials: as §1
The next experiment concerns NIH3T3. The description is as above. The note with it: Five cell lines viability, CellTiter-Glo ATP luminescence, 48-72 h; max response: stronger effect = lower value. The method in brief:
as §1

The next experiment relates to HEK293T. The experiment can be described thus: qHTS assay to identify novel small-molecules to repurpose for Merkel cell carcinoma treatment (AID 1296009). To be noted: MCC and control cell lines, CellTiter-Glo viability, 72 h; at 44.8 µM (top of the series) unless noted. The method in brief: (§2)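 72 hr, 37 degree celsius; NPC 8-pt / MIPE 11-pt dose response; compound pinned in DMSO; CellTiter-Glo, 10 min RT, luminescence; normalized to no-cell and DMSO controls.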
(In general: In qHTS, concentration-response curves come from the screen itself.)

Experiment [2] deals with HACAT. The description is as above. The note with it: MCC and control cell lines, CellTiter-Glo viability, 72 h; series mostly up to 44.8 µM. The method in brief: as §2
The next experiment relates to MKL-1. The experiment is described as above. To be noted: MCC and control cell lines, CellTiter-Glo viability, 72 h; series mostly up to 46 µM. The essentials: as §2

SMILES strings stand for the structures. Results filed as inconclusive are left out. A number with no mark means an inactive call. The source made the active and inactive calls. Calls follow the shape of the dose curve; as a rule, active = well fitted inhibition curve with a large enough effect; inconclusive = small, poorly fitted or top-dose-only effect; inactive = flat fitted curve, though single readings scatter.
Also: nearly all actives have a fitted effect of over 60% in size.
Potency is read from the fitted curve at half-maximal effect.

Regarding `CC(C)c1ccc(CO)cc1O[C@@H]1O[C@H](CO)[C@@H](O)[C@H](O)[C@H]1O`, the result in the experiment on HEK293, in the experiment on KB-3-1, in the experiment on NIH3T3 and with HEK293T was inactive. Besides, the max response in the experiment with HaCat [1] was 1.11%.
Take `COc1cc(O)c2c(c1)C1=C[C@H](O)[C@@H](O)C[C@]1(C)OC2=O`: the result with HEK293, in the experiment with NIH3T3 and in the experiment with HEK293T was inactive. Moreover, the max response is -2.92% in the experiment on HaCat [1] and 9.7% in the experiment with KB-3-1.
Take `C=CC(=O)N1CCN(C(=O)CNc2cc(I)c(Cl)cc2O)CC1`: the Potency is 13 µM (active) with HEK293 and 20.6 µM (active) in the experiment with KB-3-1. The result with HaCat [1] was inactive. Besides, in the experiment on HACAT [2], the Potency entry is “inactive”.
`COc1ccc(-c2cnc3ccc(NCc4ccc(S(N)(=O)=O)cc4)nn23)cc1OC`: the values for the max response with HEK293, with KB-3-1 and in the experiment with NIH3T3 were -0.271%, -8.36% and -14%, respectively. The molecule was called inactive with HaCat [1]. The Potency entry in the experiment with HACAT [2] was “inactive”.
In the case of `Cc1cc(C)c2c(N)c(C(=O)NCc3ccc(Cl)cc3)sc2n1`, the max response with HEK293 is -96.1%; with HaCat [1], -6.45%; in the experiment on KB-3-1, -4.61%; with NIH3T3, -1.38%.
On to `CC1=C2C(O)C(=O)OC(c3ccoc3)C2(C)CCC1O` (stereo not drawn), for which the max response was -2.84% in the experiment on HEK293 and 3.37% in the experiment with NIH3T3. Also, the call in the experiment with HaCat [1] and with KB-3-1 was inactive. Also, in the experiment with HACAT [2], the Potency entry was “inactive”.
In the case of `COCCN1CCN(Cc2ccc(-c3n[nH]c4c3C(=O)c3c(NC(=O)NN5CCOCC5)cccc3-4)cc2)CC1`, the Potency in the experiment on HEK293 is 0.206 µM (active); with HaCat [1], 231 nM (active); with KB-3-1 it was 0.146 µM (active); in the experiment with NIH3T3, 517 nM (active).
Turning to `C=CC1C(OC2OC(CO)C(O)C(O)C2O)OC=C(C(=O)OC)C1CC(=O)OCC1C(C)C(O)CC1C(CO)COC(=O)CC1C(C(=O)O)=COC(OC2OC(CO)C(O)C(O)C2O)/C1=C\C` (stereo not drawn), the max response in the experiment with HEK293 is 0.0453%; in the experiment with NIH3T3 it was -19.3%. Moreover, the molecule was called inactive in the experiment with HaCat [1] and with KB-3-1. In addition, the outcome in the experiment on HACAT [2] was “inactive [at 9.27 µM]”.
In the case of `CC(C)c1cc(C(=O)N2CC[C@H](NC(=O)C3CC3)C2)n[nH]1`, the max response in the experiment on HEK293 was -6.43%; in the experiment with KB-3-1, -1.18%; with NIH3T3, -25.5%. Also, the result in the experiment on HaCat [1] was inactive. Further, the Potency result in the experiment with HACAT [2] is “inactive”.
As to `COC(=O)C12C(=O)C(C)=C(O)C1(C)C(C)=CC1C3(CO)CCC(O)C(C)(C)C3CCC12C` (stereo not drawn), the max response in the experiment on HEK293 is 1.96%; in the experiment on KB-3-1, -2.12%; in the experiment with NIH3T3 it was -3.91%. For the same molecule, in the experiment with HaCat [1], the call was inactive. In addition, in the experiment with HACAT [2], the Potency entry was “inactive”.
With `COc1cc2occc2c(O[C@@H]2O[C@H](CO)[C@@H](O)[C@H](O)[C@H]2O)c1CCC(=O)O`, the result with HEK293 and in the experiment with KB-3-1 was inactive. The max response with HaCat [1] was 2.4%; in the experiment with NIH3T3, 1.36%. Also, the outcome in the experiment with HEK293T is “inactive [at 17.4 µM]”.
`C/C(=C\CCC(C)CCO)C(=O)OC1(C)CCC2C(C(=O)O)=COC(OC3OC(CO)C(O)C(O)C3O)C21` (stereo not drawn): the result in the experiment with HEK293 and in the experiment with KB-3-1 was inactive. The max response with HaCat [1] is -20.6%. Besides, the outcome is “inactive; activator” in the experiment on NIH3T3 and “inactive [at 17.4 µM]” in the experiment with HEK293T.
As to `Cc1ccc(N)cc1O`, the result in the experiment on HaCat [1] was inactive. Besides, the Potency in the experiment on MKL-1 was 6.11 µM (active).
Regarding `O=C(/C=C/c1ccccc1)OC[C@]12O[C@H]1[C@@H](O)[C@@H]1C=CO[C@@H](O[C@@H]3O[C@H](CO)[C@@H](O)[C@H](O)[C@H]3O)[C@@H]12`, in the experiment with HACAT [2], the Potency result was “inactive”. Besides, the outcome with HEK293T is “inactive [at 17.4 µM]”.
As to `C=CC(C)(C)c1[nH]c2cc3c(cc2c1CC1NC(=O)C2=CCCN2C1=O)C=CC(C)(C)O3` (stereo not drawn), the Potency entry with HACAT [2] is “inactive”.
As for `C[C@@]1(O)[C@H](O)[C@@H](CO)O[C@H]1n1ccc(N)nc1=O`, the result with HEK293T was inactive.

Values taken from PubChem BioAssay (NCATS).
